# Results from PubChem BioAssay (NCATS).
# Results filed as inconclusive are left out. Entries that show only a call come without a potency. Values without a mark were called inactive. Calls of active or inactive are those of the source. Calls come from the whole dose curve; as a rule, active = well fitted curve in the direction sought with a large enough effect; inconclusive = small, poorly fitted or top-dose-only effect, or another doubt; inactive = no such curve, though single readings can be large; an effect the other way counts as inactive or inconclusive.
# What was measured:
# [1] = qHTS of pediatric cancer cell lines to identify multiple opportunities for drug repurposing: Primary screen for SK-N-SH cells (AID 1347098); note: nearly all actives have a fitted effect of over 65% in size; note: potency is the fitted concentration of half-maximal effect;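 for activity change, negative = cytotoxic: DMSO served as neutral control and bortezomib at 2.3 µM as positive control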
# How it was run: (§1)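 Cells (500-1,000/well) rested 5 h, then received compounds for 48 h; metabolically active cells were measured by CellTiter-Glo luminescence. Final concentrations spanned up to 46 µM (MIPE, 11-point) or 0.59 nM-46 µM (NPC, 8-point) in primary screens, 11-point in follow-ups.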
# [2] = qHTS of pediatric cancer cell lines to identify multiple opportunities for drug repurposing: Primary screen for NB1643 cells (AID 1347099); note: nearly all actives have a fitted effect of over 50% in size; note: potency is the fitted concentration of half-maximal effect
# How it was run: (§2)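 Primary screen of approved and investigational compounds on cells in growth media at 37 degrees C, 5% CO2. MIPE set at 11-point and NPC set at 8-point dilutions; viability scored by ATP-based luminescence at 48 hours.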
# [3] = qHTS of pediatric cancer cell lines to identify multiple opportunities for drug repurposing: Primary screen for LAN-5 cells (AID 1347100); note: potency is the fitted concentration of half-maximal effect
# How it was run: as §1
# [4] = qHTS of pediatric cancer cell lines to identify multiple opportunities for drug repurposing: Primary screen for BT-12 cells (AID 1347101); note: nearly all actives have a fitted effect of over 25% in size; note: potency is the fitted concentration of half-maximal effect
# How it was run: as §1
# [5] = qHTS of pediatric cancer cell lines to identify multiple opportunities for drug repurposing: Primary screen for RD cells (AID 1347104); note: nearly all actives have a fitted effect of over 55% in size; note: potency is the fitted concentration of half-maximal effect
# How it was run: as §2
# [6] = qHTS of pediatric cancer cell lines to identify multiple opportunities for drug repurposing: Primary screen for MG 63 (6-TG R) cells (AID 1347105); note: nearly all actives have a fitted effect of over 50% in size; note: potency is the fitted concentration of half-maximal effect
# How it was run: as §2
# [7] = qHTS of pediatric cancer cell lines to identify multiple opportunities for drug repurposing: Primary screen for control Hh wild type fibroblast cells (AID 1347106);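 note: series mostly up to about 46 µM; a drop in luminescence marks cytotoxicity and a rise apparent proliferation; nearly all actives have a fitted effect of over 55% in size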
# How it was run: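 Viability after 48 h compound treatment at 37C, 500-1,000 cells/well, read as ATP luminescence with CellTiter-Glo. Primary screens used 11-point (MIPE, 0.78 nM-46 µM) or 8-point (NPC, 0.59 nM-46 µM) final concentrations; follow-up screens used 11-point dilutions.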
# [8] = qHTS of pediatric cancer cell lines to identify multiple opportunities for drug repurposing: Primary screen for Rh30 cells (AID 1347107); note: series mostly up to about 46 µM; nearly all actives have a fitted effect of over 75% in size
# How it was run: as §1
# [9] = qHTS of pediatric cancer cell lines to identify multiple opportunities for drug repurposing: Primary screen for Rh41 cells (AID 1347108);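 note: series mostly up to about 46 µM; luminescence drop marks cytotoxic hits; nearly all actives have a fitted effect of over 70% in size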
# How it was run: as §2
# [10] = qHTS of pediatric cancer cell lines to identify multiple opportunities for drug repurposing: Confirmatory screen for NB1643 cells (AID 1347109); note: nearly all actives have a fitted effect of over 45% in size; note: potency is the fitted concentration of half-maximal effect
# How it was run: as §1
# [11] = qHTS of pediatric cancer cell lines to identify multiple opportunities for drug repurposing: Confirmatory screen for A673 cells (AID 1347110);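 note: cells exposed to compound for 48 h before the viability read; nearly all actives have a fitted effect of over 65% in size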; note: potency is the fitted concentration of half-maximal effect
# How it was run: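 Concentration-response curves came straight from titrations: 11 points (0.78 nM to 46 µM) for MIPE and several concentrations (0.59 nM to 46 µM) for NPC in primary, 11 points in follow-up. Readout: ATP luminescence at 48 h.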
# [12] = qHTS of pediatric cancer cell lines to identify multiple opportunities for drug repurposing: Confirmatory screen for SK-N-MC cells (AID 1347111);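 note: cells exposed to compound for 48 h before the readout; nearly all actives have a fitted effect of over 70% in size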; note: potency is the fitted concentration of half-maximal effect
# How it was run: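 Seed 500-1,000 cells/well; rest 5 h at 37 degrees C. Pin-transfer compounds, 11-point titration. Incubate 48 h. Add CellTiter-Glo, 15 min RT, read luminescence.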
# [13] = qHTS of pediatric cancer cell lines to identify multiple opportunities for drug repurposing: Confirmatory screen for BT-12 cells (AID 1347112); note: nearly all actives have a fitted effect of over 55% in size; note: potency is the fitted concentration of half-maximal effect
# How it was run: as §1
# [14] = qHTS of pediatric cancer cell lines to identify multiple opportunities for drug repurposing: Confirmatory screen for LAN-5 cells (AID 1347113); note: potency is the fitted concentration of half-maximal effect; nearly all actives have a fitted effect of over 65% in size
# How it was run: as §1
# [15] = qHTS of pediatric cancer cell lines to identify multiple opportunities for drug repurposing: Confirmatory screen for DAOY cells (AID 1347114); note: nearly all actives have a fitted effect of over 65% in size
# How it was run: (§3)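 Viability measured as metabolically active cells via CellTiter-Glo luminescence following 48 hours of compound exposure, 11-point dilutions in confirmatory testing. 500-1,000 cells/well plated 5 hours before dosing; controls were DMSO and 2.3 µM bortezomib.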
# [16] = qHTS of pediatric cancer cell lines to identify multiple opportunities for drug repurposing: Confirmatory screen for NB-EBc1 cells (AID 1347115);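 note: cells exposed to compound for 48 h before the viability read; nearly all actives have a fitted effect of over 45% in size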; note: potency is the fitted concentration of half-maximal effect
# How it was run: as §1
# [17] = qHTS of pediatric cancer cell lines to identify multiple opportunities for drug repurposing: Confirmatory screen for SJ-GBM2 cells (AID 1347116); note: nearly all actives have a fitted effect of over 60% in size; note: potency is the fitted concentration of half-maximal effect
# How it was run: as §3
# [18] = qHTS of pediatric cancer cell lines to identify multiple opportunities for drug repurposing: Primary screen for Rh18 cells (AID 1347102); note: nearly all actives have a fitted effect of over 65% in size
# How it was run: as §1
# [19] = qHTS of pediatric cancer cell lines to identify multiple opportunities for drug repurposing: Primary screen for OHS-50 cells (AID 1347103); note: nearly all actives have a fitted effect of over 40% in size; note: potency is the fitted concentration of half-maximal effect
# How it was run: as §1
compound,measurement,setting,value
CCCCC/C(C=O)=C\c1ccccc1,Potency,[1],inactive
same,Potency,[2],inactive
same,Potency,[3],inactive
same,Potency,[4],0.155 µM (active)
same,Potency,[5],inactive
same,Potency,[6],inactive
same,outcome,[7],inactive
same,outcome,[8],inactive
same,Potency,[9],inactive
same,Potency,[10],7.37 µM (active)
same,Potency,[11],2.93 µM (active)
same,Potency,[12],9.27 µM (active)
same,Potency,[13],26.1 µM (active)
same,Potency,[14],5.22 µM (active)
same,outcome,[15],inactive
same,Potency,[16],inactive
same,Potency,[17],inactive
CCCCc1ncc(/C=C(\Cc2cccs2)C(=O)O)n1Cc1ccc(C(=O)O)cc1,Potency,[1],inactive
same,Potency,[2],inactive
same,Potency,[4],inactive
same,Potency,[18],inactive
same,Potency,[19],inactive
same,Potency,[5],inactive
same,Potency,[6],inactive
same,outcome,[7],inactive
same,outcome,[8],inactive
same,Potency,[9],inactive
COC(=O)[C@H]1[C@H]2C[C@@H]3c4[nH]c5cc(OC)ccc5c4CCN3C[C@H]2C[C@@H](OC(=O)COc2ccc(OC)cc2)[C@@H]1OC,Potency,[2],inactive
same,Potency,[4],inactive
same,Potency,[18],inactive
same,Potency,[19],inactive
same,Potency,[6],inactive
same,outcome,[7],inactive
same,outcome,[8],inactive
same,Potency,[9],inactive
O=c1cc[nH]c(=S)[nH]1,Potency,[2],0.001 µM (active)
same,Potency,[3],inactive
same,Potency,[4],inactive
same,Potency,[19],inactive
same,Potency,[6],inactive
same,outcome,[7],inactive
same,outcome,[8],inactive
same,Potency,[10],inactive
same,Potency,[11],9.27 µM (active)
same,Potency,[12],2.93 µM (active)
same,Potency,[13],inactive
same,outcome,[15],inactive
same,Potency,[16],inactive
same,Potency,[17],inactive
COCCOC(=O)C1=C(C)NC(C)=C(C(=O)OC/C=C/c2ccccc2)C1c1cccc([N+](=O)[O-])c1 (stereo not drawn),Potency,[2],inactive
same,outcome,[7],inactive
same,outcome,[8],inactive
COc1ccc2[nH]c(S(=O)Cc3ncc(C)c(OC)c3C)nc2n1 (stereo not drawn),Potency,[2],inactive
same,Potency,[3],inactive
same,Potency,[4],inactive
same,Potency,[6],inactive
same,outcome,[7],inactive
same,outcome,[8],inactive
same,Potency,[9],inactive
O=C(O)CN1C(=O)c2cccc3cccc(c23)C1=O,Potency,[2],inactive
same,Potency,[3],inactive
same,Potency,[4],0.001 µM (active)
same,Potency,[18],inactive
same,Potency,[19],0.001 µM (active)
same,Potency,[5],inactive
same,Potency,[6],inactive
same,outcome,[7],inactive
same,outcome,[8],inactive
same,Potency,[9],inactive
same,Potency,[11],inactive
same,Potency,[12],2.93 µM (active)
same,outcome,[15],inactive
same,Potency,[16],26.1 µM (active)
same,Potency,[17],16.5 µM (active)
CC(=O)OCC(=O)[C@@]1(O)CC[C@H]2[C@@H]3CCC4=CC(=O)CC[C@]4(C)[C@H]3C(=O)C[C@@]21C,Potency,[1],inactive
same,Potency,[3],inactive
same,Potency,[4],inactive
same,Potency,[18],inactive
same,Potency,[19],inactive
same,Potency,[5],inactive
same,Potency,[6],inactive
same,outcome,[7],inactive
same,outcome,[8],inactive
same,Potency,[9],inactive
CNCCC(Oc1ccc(C(F)(F)F)cc1)c1ccccc1 (stereo not drawn),Potency,[3],inactive
same,Potency,[19],27.6 µM (active)
same,Potency,[6],16.8 µM (active)
same,outcome,[7],inactive
same,outcome,[8],inactive
CC(CN(C)C)CN1c2ccccc2CCc2ccccc21 (stereo not drawn),Potency,[2],inactive
same,Potency,[6],inactive
same,outcome,[7],inactive
same,outcome,[8],inactive
same,Potency,[9],inactive
CC(C)c1c(C(=O)Nc2ccccc2)c(-c2ccccc2)c(-c2ccc(F)cc2)n1CC[C@@H](O)C[C@@H](O)CC(=O)O,Potency,[3],inactive
same,Potency,[4],1.23 µM (active)
same,Potency,[19],15.5 µM (active)
same,Potency,[5],inactive
same,Potency,[6],6.68 µM (active)
CC1=C(CC(=O)O)c2cc(F)ccc2/C1=C\c1ccc(S(C)(=O)=O)cc1,Potency,[2],inactive
same,Potency,[3],inactive
same,Potency,[4],inactive
same,Potency,[19],inactive
same,Potency,[5],inactive
same,Potency,[6],inactive
same,outcome,[7],inactive
same,outcome,[8],inactive
same,Potency,[9],inactive
Oc1ccc(C(O)CNCCCCCCNCC(O)c2ccc(O)c(O)c2)cc1O (stereo not drawn),Potency,[2],inactive
same,Potency,[4],inactive
same,Potency,[19],inactive
same,Potency,[6],inactive
same,outcome,[7],inactive
same,outcome,[8],inactive
same,Potency,[9],inactive
C[C@](N)(Cc1ccc(O)cc1)C(=O)O,"activity change, negative = cytotoxic",[1],-0.998% [at 6 µM]
same,"activity change, negative = cytotoxic",[3],-5.33% [at 4.84 µM]
same,"activity change, negative = cytotoxic",[4],0.753% [at 6.03 µM]
same,"activity change, negative = cytotoxic",[18],14.1% [at 4.84 µM]
same,"activity change, negative = cytotoxic",[19],-5.63% [at 6.18 µM]
same,"activity change, negative = cytotoxic",[6],-28.9% [at 4.84 µM]
same,"activity change, negative = cytotoxic",[7],5.39% [at 4.84 µM]
same,"activity change, negative = cytotoxic",[8],-4.89% [at 4.84 µM]
same,"activity change, negative = cytotoxic",[9],-37.3% [at 4.84 µM]
same,"activity change, negative = cytotoxic",[10],4.45% [at 5.01 µM]
same,"activity change, negative = cytotoxic",[12],6.85% [at 5.01 µM]
same,"activity change, negative = cytotoxic",[13],-3.72% [at 5.01 µM]
same,"activity change, negative = cytotoxic",[15],9.36% [at 5.01 µM]
same,"activity change, negative = cytotoxic",[17],8.57% [at 5.01 µM]
CCN(CC)CCCC(C)Nc1c2ccc(Cl)cc2nc2ccc(OC)cc12 (stereo not drawn),Potency,[1],5.45 µM (active)
same,Potency,[19],17.4 µM (active)
same,Potency,[5],23.7 µM (active)
same,outcome,[7],inactive
OCCN1CCN(CCCN2c3ccccc3Sc3ccc(Cl)cc32)CC1,Potency,[1],8.64 µM (active)
same,Potency,[19],24.6 µM (active)
CN1CCN(C2Cc3ccccc3Sc3ccc(Cl)cc32)CC1 (stereo not drawn),Potency,[1],21.7 µM (active)
same,Potency,[3],9.44 µM (active)
same,Potency,[19],27.6 µM (active)
same,outcome,[7],inactive
same,outcome,[8],inactive
CC(CN1c2ccccc2Sc2ccccc21)N(C)C (stereo not drawn),Potency,[2],inactive
same,Potency,[3],inactive
same,Potency,[6],inactive
same,outcome,[7],inactive
same,outcome,[8],inactive
O=C1Nc2ccc(Cl)cc2[C@@](C#CC2CC2)(C(F)(F)F)O1,Potency,[3],inactive
same,Potency,[18],inactive
same,Potency,[19],27.6 µM (active)
same,outcome,[7],inactive
same,outcome,[8],inactive
same,Potency,[9],inactive
CC1=C(CC(=O)O)c2cc(F)ccc2/C1=C\c1ccc(S(C)=O)cc1 (stereo not drawn),Potency,[2],inactive
same,Potency,[3],inactive
same,Potency,[4],inactive
same,Potency,[19],inactive
same,Potency,[6],inactive
same,outcome,[7],inactive
same,Potency,[9],inactive
